In all, about 1,800 compounds went through this assay and about 410 (23%) were called active. How the calls were made is not given here. Not all results are given here. Results with a measured potency or affinity are listed apart.
Test: viability of Vero cells under compound – cytotoxicity control for flavivirus capping enzyme inhibitors (AID 588742)
Details: cytotoxicity counter-screen; series mostly up to 40 µM

SMILES	outcome
C=CCN=C1N[C@@H](c2cccc(C(F)(F)F)c2)C(C(=O)OC)=C(C)N1CC	inactive
Cc1c(OC(=O)c2ccc([N+](=O)[O-])cc2)c2c(c[n+]1C)COC(C)(C)OC2	inactive
CCOC(=O)c1cc(-c2ccc(/C=C3/C(=O)NC(=O)C(C#N)=C3C)o2)ccc1Cl	inactive
CCC(c1ccccc1)C(CC)c1cc(O)c(O)c(O)c1 (stereo not drawn)	inactive
N#CC1=C(N)C2=C(N3CCCCC3)CCCC2C1(C#N)C#N (stereo not drawn)	inactive
COc1ccc(C2Nc3cccc4cccc(c34)N2)cc1	inactive
COc1ccc(-c2cc(-c3ccc(Cl)cc3)c(C#N)c(SCC(=O)O)n2)cc1	inactive
CCOC(=O)/C(C#N)=C/c1c(N2CCN(CC)CC2)nc2c(C)cccn2c1=O	inactive
COc1ccccc1N(O)C1CC(=O)N(c2ccc(F)cc2)C1=O (stereo not drawn)	inactive
CC(=O)N(C1=C(Cl)C(=O)c2ccccc2C1=O)c1ccc(C(=O)O)cc1	inactive
O=S(c1ccccc1O)S(=O)c1ccccc1O (stereo not drawn)	inactive
Cc1cc(=O)n(CCc2ccccc2)c(O)c1C#N	inactive
CC1CC2=C(NC(=S)NC2c2ccccc2F)/C(=C/c2ccccc2F)C1 (stereo not drawn)	inactive
COc1ccc(N2C(=O)C(Cl)=C(N3CCOCC3)C2=O)cc1	inactive
O=C1N=c2ccc(Br)cc2=C1c1sc(=S)n(NS(=O)(=O)c2ccccc2)c1O	inactive
COC(=O)CN(c1ccccc1C)S(C)(=O)=O	inactive
COc1cccc(/C=C2\SC(=S)N(C(Cc3ccccc3)C(=O)O)C2=O)c1 (stereo not drawn)	inactive
COc1ccc(-c2csc(NC(=O)CSc3nc(C)nc4sc(C(=O)O)c(C)c34)n2)cc1	inactive
Oc1ccc(/C=N/NC(=S)Nc2cccnc2)c(O)c1O	inactive
CCSc1ncc(Cl)c(C(=O)N(Cc2ccc(N(C)C)cc2)C2CCS(=O)(=O)C2)n1 (stereo not drawn)	inactive
CCN(CCO)c1ccc(NC(=S)Nc2cccc(S(=O)(=O)N(C)C)c2)cc1	inactive

SMILES	outcome
COc1ccc(NC(=S)NNc2ccc(S(=O)(=O)Nc3ccccc3C(=O)O)cc2[N+](=O)[O-])cc1	inactive
O=C1c2ccccc2C(=O)N1OS(=O)(=O)c1ccc(F)cc1	inactive
CC(C)=CCC1=C(OCC(=O)O)C(=O)c2ccccc2C1=O	inactive
CN(C)NC(=S)Nc1ccc2nc(-c3ccccn3)c(-c3ccccn3)nc2c1	inactive
CC(C)c1ccc(S(=O)(=O)c2n[nH]n3c2nc(=O)c2ccccc23)cc1	inactive
CC(C)c1ccc(S(=O)(=O)/N=C2\C=C(NS(=O)(=O)c3ccccc3)C(=O)c3ccccc32)cc1	inactive
Cc1ccc(C(C2C(=O)CC(C)(C)CC2=O)C2C(=O)CC(C)(C)CC2=O)s1	inactive
CC1=NN(c2ccc(C(=O)O)cc2)C(=O)/C1=C/c1ccc(-c2ccccc2F)o1	inactive
CC1=NN(c2ccc(Cl)c(C(=O)O)c2)C(=O)/C1=C\c1ccc(-c2ccc(C(=O)O)cc2)o1	inactive
COc1ccc(N2C(=NC(=O)CCCc3ccccc3)SC3CS(=O)(=O)CC32)cc1 (stereo not drawn)	inactive
O=C1NC(=S)NC1=Cc1ccco1	inactive
O=C1C(=Cc2cccn2-c2ccc(O)cc2)C(=O)c2ccccc21	inactive
COC(=O)c1c(Cl)c2n3ccccc3c(C)c(-c3ccccc3)c-2c1C(=O)OC	inactive
COc1ccc(C(C2C(=O)CC(C)(C)CC2=O)C2C(=O)CC(C)(C)CC2=O)cc1CO	inactive
Cc1ccc(CCCNC(=O)C2CCC(=O)N(Cc3cccc(F)c3)C2)cc1 (stereo not drawn)	inactive
CC(C)(C)OC(=O)N1CCN(C(=O)c2ncn(Cc3ccccc3)c2C(=O)N2CCN(C(=O)OC(C)(C)C)CC2)CC1	inactive
CC1(C(=O)NNC(=O)c2ccc([N+](=O)[O-])cc2)CC1(Br)Br (stereo not drawn)	inactive
CCC(=O)NC(c1ccco1)c1cc(Cl)c2ccccc2c1O (stereo not drawn)	inactive
CC(=O)NC(c1ccco1)c1cc(Cl)c2ccccc2c1O (stereo not drawn)	inactive
COc1ccc(NC(=O)c2ccccn2)cc1OC	inactive
O=C(O)COc1ccccc1C(Nc1ccccn1)c1cc(Cl)c2cccnc2c1O (stereo not drawn)	inactive

SMILES	outcome
C=CCS/C(N)=N\N=C\c1cc(Br)cc([N+](=O)[O-])c1O	inactive
COc1cccc(CNC(=O)CCc2nnc3ccc(NCCCN4CCCC4=O)nn23)c1	inactive
CCOC(=O)C1Nc2ccccc2C2C(O)C(O)CC12 (stereo not drawn)	inactive
COC1C=COC2(C)Oc3c(C)c(O)c4c(O)c(c(CN5CCN(C)CC5)c(O)c4c3C2=O)NC(=O)C(C)=CC=CC(C)C(O)C(C)C(O)C(C)C(OC(C)=O)C1C (stereo not drawn)	inactive
O=C(C1=C(O)C(=O)N(Cc2ccco2)C1c1cccnc1)c1cc2ccccc2o1 (stereo not drawn)	inactive
O=C(O)CN1C(=O)/C(=C\c2cccc(OCc3ccccc3F)c2)SC1=S	inactive
COc1cc(NC(=O)CSc2ncnc3sc4c(c23)CCC(C)C4)c(C(=O)O)cc1OC (stereo not drawn)	inactive
CCOC(=O)c1ccc2c(c1)n(CCO)c(C)[n+]2CC	inactive
Cc1cccc2cc(C#N)c(N3CCC(O)CC3)nc12	inactive
COc1cccc(N2C(=O)CC(Nc3ccc(N4CCOCC4)cc3)C2=O)c1 (stereo not drawn)	inactive
Cc1cc(C(C2C(=O)CC(C)(C)CC2=O)C2C(=O)CC(C)(C)CC2=O)cc(C)c1OC(F)F	inactive
O=C(/C=C/c1ccccc1)n1cnnc1SC/C=C/c1ccccc1	inactive
O=C(O)c1cc(NCc2ccc(F)cc2)ccc1N1CCOCC1	inactive
COC(=O)CCC(=O)OC1(C)C(=O)C2=CN(C3CC3)C(c3ccc(OC)cc3)=CC2=C(Br)C1=O (stereo not drawn)	inactive
Cc1ccc(N2C(=O)C(Cl)=C(N3CCOCC3)C2=O)cc1Cl	inactive
CCOc1cc(C(c2c(C)[nH][nH]c2=O)c2c(C)[nH][nH]c2=O)cc([N+](=O)[O-])c1O	inactive
Cc1ccc(C)c(N=Cc2cc3c(cc2[N+](=O)[O-])OCO3)c1	inactive
O=[N+]([O-])c1cc2ccccc2c(O)c1O	inactive
O=C(O)c1cc([N+](=O)[O-])c(Sc2nc3ccccc3[nH]2)c([N+](=O)[O-])c1	inactive
CCC1=NN2C(=N)/C(=C\c3ccc(OCc4cc(=O)n5nc(CC)sc5n4)c(OC)c3)C(=O)N=C2S1	inactive
Cc1c(C2CC(=O)N(c3ccccc3)C2=O)[nH]n(-c2ccccc2)c1=O (stereo not drawn)	inactive

— PubChem BioAssay AID588742 (Southern Research Specialized Biocontainment Screening …, 2011)
